Measurements from the supplement of paper PMC13380429.

Tests used:
[1] = tested on: Vero E6 infected with SARS-CoV-2; assay: morphology score (similarity to uninfected cells); higher = more like uninfected cells; settings: 24 h
[2] = tested on: Vero E6 infected with SARS-CoV-2; assay: SARS-CoV-2 infection rate relative to infected DMSO; higher = more infection, active = 60 or less; settings: 24 h
[3] = tested on: Vero E6 infected with SARS-CoV-2; assay: inhibition of SARS-CoV-2 cytopathic effect; higher = more antiviral protection, active = above 15; settings: 48 h

Compound: COCCCN1CCC(NC(=O)c2cc(Cl)c(N)c3c2OCC3)CC1 [prucalopride] (10 µM)
- morphology score [1]: 0.0302
- SARS-CoV-2 infection rate [2]: 109% (inactive)

Compound: C[N+]1(C)CCCC(OC(=O)C(O)(c2ccccc2)c2ccccc2)C1 (stereo unspecified) [mepenzolate] (10 µM)
- morphology score [1]: 0.047
- SARS-CoV-2 infection rate [2]: 105% (inactive)

Compound: c1cnc2cc3c(cc2n1)[C@@H]1CNC[C@H]3C1 [varenicline] (10 µM)
- morphology score [1]: -0.0409
- SARS-CoV-2 infection rate [2]: 101% (inactive)

Compound: CCOc1ccc2nc(S(N)(=O)=O)sc2c1 [ethoxzolamide] (10 µM)
- morphology score [1]: 0.205
- SARS-CoV-2 infection rate [2]: 97.5% (inactive)

Compound: COc1cc(C(=O)NC2CCN(C)CC2)c(F)cc1Nc1ncc2c(n1)N(C1CCCC1)CC(F)(F)C(=O)N2C (0.833333 µM)
- morphology score [1]: -0.193
- SARS-CoV-2 infection rate [2]: 100% (inactive)

Compound: Cc1cc(C(=O)O)sc1C(N)C(=O)O (stereo unspecified) (10 µM)
- morphology score [1]: -0.0491
- SARS-CoV-2 infection rate [2]: 95% (inactive)

Compound: CC(C)C(=O)SCCCCC[C@H](NC(=O)OC(C)(C)C)C(=O)NC12CC3CC(CC(C3)C1)C2 (10 µM)
- morphology score [1]: -0.113
- SARS-CoV-2 infection rate [2]: 97% (inactive)

Compound: Nc1nc(=O)c2c([nH]1)NCC(CNc1ccc(C(=O)N[C@@H](CCC(=O)O)C(=O)O)cc1)N2C=O (stereo partly specified) [leucovorin] (10 µM)
- morphology score [1]: -0.0198
- SARS-CoV-2 infection rate [2]: 89.8% (inactive)

Compound: O=c1nc2ccccc2c2n1CC(CN1CCN(c3ccccc3)CC1)N2 (stereo unspecified) (10 µM)
- morphology score [1]: 0.221
- SARS-CoV-2 infection rate [2]: 93% (inactive)

Compound: Cc1cc(NC(=O)NCCN2CCC(O)(Cc3ccccc3)CC2)c2ccccc2n1 [palosuran] (10 µM)
- morphology score [1]: -0.00351
- SARS-CoV-2 infection rate [2]: 112% (inactive)

Compound: Cc1[nH]c(=O)c(C#N)cc1-c1ccc2nccn2c1 [olprinone] (10 µM)
- morphology score [1]: 0.0999
- SARS-CoV-2 infection rate [2]: 104% (inactive)

Compound: C[C@@H](O)[C@H]1C(=O)N2C(C(=O)O)=C(SCCNC=N)C[C@H]12 [imipenem] (10 µM)
- morphology score [1]: -0.161
- SARS-CoV-2 infection rate [2]: 114% (inactive)

Compound: CCOC(=O)c1ccc(NC2CCCCC2)c(N)c1 [ferrostatin-1] (10 µM)
- morphology score [1]: 0.117
- SARS-CoV-2 infection rate [2]: 94% (inactive)

Compound: O=P(O)(O)C(O)(Cc1cccnc1)P(=O)(O)O [risedronate] (10 µM)
- morphology score [1]: 0.123
- SARS-CoV-2 infection rate [2]: 89% (inactive)

Compound: O=C(NC1CCN(CCc2c[nH]c3ccccc23)CC1)c1ccccc1 [indoramin] (10 µM)
- morphology score [1]: 0.105
- SARS-CoV-2 infection rate [2]: 102% (inactive)

Compound: CC[C@H](CC[C@@H](C)[C@H]1CC[C@H]2[C@@H]3CC=C4C[C@@H](O)CC[C@]4(C)[C@H]3CC[C@]12C)C(C)C [beta-Sitosterol] (10 µM)
- morphology score [1]: 0.119
- SARS-CoV-2 infection rate [2]: 99% (inactive)

Compound: CNC(=O)Oc1cccc2ccccc12 [carbaril] (10 µM)
- morphology score [1]: 0.025
- SARS-CoV-2 infection rate [2]: 101% (inactive)

Compound: C=CCNc1ncnc2ccc(Br)cc12 (10 µM)
- morphology score [1]: 0.19
- SARS-CoV-2 infection rate [2]: 101% (inactive)

Compound: O=C1[C@H]2CCCC[C@H]2C(=O)N1CCCCN1CCN(c2nsc3ccccc23)CC1 [perospirone] (10 µM)
- morphology score [1]: 0.0481
- SARS-CoV-2 infection rate [2]: 115% (inactive)

Compound: CCC[C@H](N[C@@H](C)C(=O)N1[C@H](C(=O)O)C[C@@H]2CCCC[C@@H]21)C(=O)OCC [perindopril] (10 µM)
- morphology score [1]: 0.104
- SARS-CoV-2 infection rate [2]: 95% (inactive)

Compound: NS(=O)(=O)NCc1csc2ccccc12 (10 µM)
- morphology score [1]: 0.212
- SARS-CoV-2 infection rate [2]: 87.5% (inactive)

Compound: O=C(O)CCCC[C@@H]1SC[C@@H]2NC(=O)N[C@@H]21 [biotin] (10 µM)
- morphology score [1]: -0.0202
- SARS-CoV-2 infection rate [2]: 108% (inactive)

Compound: C/C=C(/C)C(=O)O[C@H]1C(C)=C[C@]23C(=O)[C@@H](C=C(CO)[C@@H](O)[C@]12O)[C@H]1[C@@H](C[C@H]3C)C1(C)C [ingenol-mebutate]
- inhibition of SARS-CoV-2 cytopathic effect ([3]; 1 nM): -1.66% (inactive)
- inhibition of SARS-CoV-2 cytopathic effect ([3]; 8.33 nM): -1.76% (inactive)
- inhibition of SARS-CoV-2 cytopathic effect ([3]; 100 nM): -8.12% (inactive)
- inhibition of SARS-CoV-2 cytopathic effect ([3]; 833.33 nM): -7.76% (inactive)
- inhibition of SARS-CoV-2 cytopathic effect ([3]; 10000 nM): -8.66% (inactive)

Compound: CCC1=C(C)CN(C(=O)NCCc2ccc(S(=O)(=O)NC(=O)N[C@H]3CC[C@H](C)CC3)cc2)C1=O [glimepiride] (10 µM)
- morphology score [1]: 0.152
- SARS-CoV-2 infection rate [2]: 99% (inactive)

Compound: CN1CCN(S(=O)(=O)c2ccc(-c3cnc(N)c(C(=O)Nc4cccnc4)n3)cc2)CC1 (0.833333 µM)
- morphology score [1]: 0.224
- SARS-CoV-2 infection rate [2]: 99% (inactive)

Compound: COCCCOc1ccnc(C[S+]([O-])c2nc3ccccc3[nH]2)c1C (stereo unspecified) [rabeprazole]
- inhibition of SARS-CoV-2 cytopathic effect ([3]; 1 nM): -0.56% (inactive)
- inhibition of SARS-CoV-2 cytopathic effect ([3]; 8.33 nM): -0.31% (inactive)
- inhibition of SARS-CoV-2 cytopathic effect ([3]; 100 nM): 2.14% (inactive)

Compound: CC(C)(C)c1ccc(CN2CCN(C(c3ccccc3)c3ccc(Cl)cc3)CC2)cc1 (stereo unspecified) [buclizine]
- inhibition of SARS-CoV-2 cytopathic effect ([3]; 1 nM): -1.54% (inactive)
- inhibition of SARS-CoV-2 cytopathic effect ([3]; 8.33 nM): -0.87% (inactive)
- inhibition of SARS-CoV-2 cytopathic effect ([3]; 100 nM): 0.71% (inactive)
- inhibition of SARS-CoV-2 cytopathic effect ([3]; 833.33 nM): 0.45% (inactive)
- inhibition of SARS-CoV-2 cytopathic effect ([3]; 10000 nM): 2.38% (inactive)

Compound: COc1ccc(NS(=O)(=O)c2sc3ccc(Cl)cc3c2C)cc1N1CCNCC1
- inhibition of SARS-CoV-2 cytopathic effect ([3]; 1 nM): 0.93% (inactive)
- inhibition of SARS-CoV-2 cytopathic effect ([3]; 8.33 nM): 3.35% (inactive)
- inhibition of SARS-CoV-2 cytopathic effect ([3]; 100 nM): 0.86% (inactive)
- inhibition of SARS-CoV-2 cytopathic effect ([3]; 833.33 nM): 3.23% (inactive)
- inhibition of SARS-CoV-2 cytopathic effect ([3]; 10000 nM): -3.32% (inactive)

Compound: O=C(/C=C/N1C[C@H]2C[C@@H]1CN2c1ccccn1)c1ccccc1O
- inhibition of SARS-CoV-2 cytopathic effect ([3]; 1 nM): -0.57% (inactive)
- inhibition of SARS-CoV-2 cytopathic effect ([3]; 8.33 nM): -1.55% (inactive)
- inhibition of SARS-CoV-2 cytopathic effect ([3]; 100 nM): -0.95% (inactive)
- inhibition of SARS-CoV-2 cytopathic effect ([3]; 833.33 nM): -5.12% (inactive)
- inhibition of SARS-CoV-2 cytopathic effect ([3]; 10000 nM): -2.56% (inactive)
